Sampled rows, rich in hits. Any-hit rate of the full collection: about 6.7%.
Pf Dd2 inh = blocks growth of Plasmodium falciparum Dd2 parasites; 94,000 compounds, 2.3% hits; AID 1159554; P. falciparum Dd2 growth, SYBR Green, 72 h; active compounds read low; activity change, % at 10 µM; in the data active = activity change below about -80%
C diff HTS = C. difficile growth inhibition | Clostridium difficile clinical isolate growth, OD600, 24 h; active compounds read low | growth activity, negative = inhibition, % at 16 µg/mL (by protocol) | 86,000 compounds, 0.25% hits;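 active = mean growth activity at or below -80% and every replicate also at or below -80%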
T cruzi growth = blocks T. cruzi growth in NIH3T3 culture | AID 624255 | T. cruzi beta-gal in NIH3T3, GalScreen luminescence, 90 h | 77,000 compounds, 5.9% hits | inhibition, % at 8.34 µM;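 active = mean inhibition above about 93%, with at least 55% of replicates each passing it, limit read from the data, passing the limit was not always enough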
A number is an active result; n = inactive; x = no result given.

SMILES	Pf Dd2 inh	C diff HTS	T cruzi growth
COCC(=O)N1CCC2(CC1)CN(Cc1ccccc1F)[C@H](CO)c1[nH]c3cc(OC)ccc3c12	-89	n	x
COc1ccc2c3c([nH]c2c1)[C@H](CO)N(C(=O)CN(C)C)CC31CN(CC2CCCC2)C1	n	n	x
CCCN1C[C@@H](C)[C@H](OC)CN(C)C(=O)c2cc(NC(=O)NC3CCCC3)ccc2OC[C@@H]1C	n	n	x
C/C=C/c1cnc2c(c1)C(=O)N([C@H](C)CO)C[C@@H](C)[C@H](CN(C)C(=O)NC1CCCCC1)O2	n	n	n
COc1ccc(CN(C)C[C@H]2OCCCC[C@@H](C)Oc3ccc(NS(=O)(=O)c4ccc(OC)cc4)cc3C(=O)N([C@H](C)CO)C[C@H]2C)cc1	-87.0	n	x
CC(C)C#Cc1ccc([C@H]2[C@H](C#N)N(C(=O)C3CC3)[C@H]2CO)cc1	n	n	n
CC(C)NC(=O)N1CCCCN2[C@H](C1)[C@@H](c1ccc(C#Cc3ccccc3)cc1)[C@@H]2CO	n	n	n
C[C@@H]1CN([C@H](C)CO)C(=O)c2cccc(NC(=O)CCCCCC(=O)Nc3ccccc3N)c2O[C@@H]1CN(C)S(=O)(=O)c1ccccc1	-89	n	x
CC(C)NC(=O)Nc1cccc2c1O[C@@H](CN(C)Cc1ccc3c(c1)OCO3)[C@@H](C)CN([C@@H](C)CO)C2=O	n	n	x
CS(=O)(=O)N1CCCCN2[C@@H](CO)[C@H](c3ccc(Br)cc3)[C@@H]2C1	n	n	n
COc1ccc(S(=O)(=O)Nc2ccc3c(c2)CC(=O)N([C@H](C)CO)C[C@H](C)[C@@H](CN(C)S(=O)(=O)c2ccc(OC)cc2)O3)cc1	n	n	n
C[C@H]1CCCCO[C@H](CN(C)CC2CC2)[C@@H](C)CN([C@@H](C)CO)C(=O)c2cc(NC(=O)Nc3ccc(C(F)(F)F)cc3)ccc2O1	-85	n	n
CO[C@@H]1CN(C)C(=O)c2ccc(NC(=O)c3ccc(-c4ccccc4)cc3)cc2OC[C@H](C)NC[C@H]1C	n	n	x
COc1cccc(-c2ccc([C@@H]3[C@H]4CN(CC5CC5)CCCCN4[C@H]3CO)cc2)c1	n	n	n
CN(C)C(=O)c1cccc(-c2ccc3c(c2)[C@H]2[C@H](CCN2C(=O)c2ccc4c(c2)OCO4)[C@H](CO)N3)c1	n	n	n
C[C@H](CO)N1C[C@H](C)[C@H](CN(C)C(=O)C2CC2)Oc2ncc(C#Cc3cccc(F)c3)cc2C1=O	n	n	n
C[C@@H]1CN([C@@H](C)CO)C(=O)c2cc(NC(=O)Nc3ccc(F)cc3)ccc2O[C@@H](C)CCCCO[C@H]1CN(C)C(=O)C1CCCCC1	n	n	n
O=C(C[C@H]1CC[C@@H]2[C@H](COC[C@@H](O)CN2Cc2cc(F)ccc2F)O1)N[C@H]1CCN(Cc2ccccc2)C1	n	n	n
C[C@@H]1CN([C@@H](C)CO)C(=O)c2ccccc2-c2ccccc2CO[C@H]1CN(C)C(=O)Nc1cccc(Cl)c1Cl	-95	n	x
C/C=C/c1ccc([C@H]2[C@@H](CO)N(CC3CCCCC3)[C@H]2CNC(C)C)cc1	n	n	x
O=S(=O)(Cc1ccccc1)N1[C@H](CO)[C@@H](c2ccccc2)C12CN(CCC(F)(F)F)C2	-84.0	n	x
C[C@@H]1CCCCO[C@@H](CN(C)S(=O)(=O)c2ccccc2)[C@@H](C)CN([C@H](C)CO)C(=O)c2cc(NS(C)(=O)=O)ccc2O1	n	n	n
CCCNC(=O)N1CC2(CN(S(=O)(=O)c3ccccc3)C2)c2c(n(C)c3cc(OC)ccc23)[C@@H]1CO	n	n	x
O=C(CC1CC1)N1CC[C@@H]2[C@@H](CO)Nc3ccc(-c4cccc(F)c4)cc3[C@@H]21	n	n	n
C[C@@H]1CN([C@@H](C)CO)C(=O)c2cccc(NC(=O)Nc3ccccc3)c2O[C@H]1CN(C)Cc1ccc(C(=O)Nc2ccccc2N)cc1	-86.5	n	n
COc1cccc(-c2cnc3c(c2)C(=O)N([C@@H](C)CO)C[C@H](C)[C@@H](CN(C)Cc2ccccc2)O3)c1	n	n	n
C[C@@H]1CCCCO[C@@H](CN(C)S(=O)(=O)c2ccccc2)[C@H](C)CN([C@@H](C)CO)C(=O)c2cc(NS(=O)(=O)c3ccccc3)ccc2O1	n	x	n
C[C@@H]1CN([C@@H](C)CO)C(=O)c2cccc(NC(=O)Nc3ccccc3)c2O[C@@H]1CN(C)Cc1ccc(C(F)(F)F)cc1	n	-97	n
COc1ccc2c3c(n(C)c2c1)[C@H](CO)N(C(=O)c1cccnc1)CC31CN(C)C1	n	n	x
